Source: PubChem
Hits are enriched below; roughly 3% of the tested compounds scored in any of these assays.
aSyn UTR inh: MLPCN primary screen, SNCA 5' untranslated region; alpha-synuclein 5'UTR reporter, inhibitor activity; inhibition, % (tested at 7.5 µM); 300,000 compounds, 0.82% hits; in the data active = inhibition above about 60%; inconclusive = no clear call, values can overlap the other calls;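 also: H4 neuroglioblastoma cells stably carrying SNCA 5'UTR luciferase fusion; 0% = DMSO wells and 100% = positive control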
IEC-6 cytotox: counter-screen for KLF5 inhibitors: cytotoxicity in IEC-6 cells | inhibition, % at 5 µM | IEC-6 cytotoxicity, luminescence viability | 290,000 compounds, 0.78% hits; in the data active = inhibition above about 22%;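 also: 0% = plate median of test compound wells and 100% = cytotoxic reference compound wells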
SKKanGAS inh: SKKanGAS growth inhibition; S. pyogenes SKKanGAS, kanamycin growth, BacTiter-Glo, 6 h; inhibition, % at 7.5 µM; 300,000 compounds, 1.3% hits;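 active = mean replicate score, as percent of positive control median, at least 50; inconclusive = mean below 50 but one replicate at or above 50; inactive = mean and every replicate below 50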;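 also: strain carries kanamycin resistance gene driven by streptokinase promoter and grows in 40 µg/ml kanamycin; loss of luminescence reflects streptokinase promoter inhibition or plain growth inhibition; 0% = median of DMSO wells and 100% = positive control at its reference dose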
CSC inhib: blocks cancer stem cells. cancer stem cell-like cells viability, luminescence. inhibition, % at 7.5 µM. 300,000 compounds, 1.1% hits. AID 2717; in the data active = inhibition above about 75%; inconclusive = no clear call, values can overlap the other calls; tested in HMLE shEcad cells
KLF5 inh: kruppel-like factor 5 inhibition | DLD-1 KLF5 promoter-luciferase reporter, luminescence | inhibition, % at 5 µM | 290,000 compounds, 0.23% hits | AID 1700;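 active = inhibition above a per-plate limit of that plate's mean compound inhibition plus 3 SD, cut at about 60% in these data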;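 also: 0% = DMSO wells and 100% = LY294002 at 200 µM; higher means less KLF5 promoter-driven luciferase light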
An asterisk follows results filed as active; ? = inconclusive; . = no result shown.

SMILES	aSyn UTR inh	IEC-6 cytotox	SKKanGAS inh	CSC inhib	KLF5 inh
Nc1nc(-c2c(Cl)cccc2Cl)no1	-9	-7	-2	12	-35
CCCCCc1cc(=O)oc2c(C(CCN3CCCC(C)C3)c3cc(OC)c(OC)c(OC)c3)c(OC)cc(OC)c12 (centres undefined)	44	.	8	102*	.
CN(C)/C=C1\SC(=S)N(c2ccc(F)cc2)C1=O	-26	-4	-3	-4	-4
CC(=O)c1cccc(OC(=O)c2ccc3c(=O)n4c(nc3c2)CCC4)c1	-2	.	54*	-11	.
O=C(CCCN1C(=O)/C(=C/c2ccccc2Cl)SC1=S)NNC(=O)c1ccc(Cl)cc1	65*	-4	-12	14	11
c1ccc2c(c1)CSc1ccccc1N2	104*	.	-1	-8	.
CCOC(=O)c1c(N)sc(C(O)(C(F)(F)F)C(F)(F)F)c1-c1ccc(Cl)cc1	32	0	76*	-18	-8
O=C1c2cccc3cccc(c23)C(=O)N1CCN1CCN(CC(O)COc2ccc3ccccc3c2)CC1 (centres undefined)	-17	1	29	104*	23
Nc1ccc(C#Cc2ccc3oc4ccccc4c(=O)c3c2)cc1	-66	.	97*	9	.
O=C1OC(c2ccc(F)cc2)=C/C1=C\c1ccc([N+](=O)[O-])o1	20	-4	68*	50	-14
c1ccc(-c2noc(C3CCC3)n2)nc1	-54	4	-1	-14	-59
CCOC(=O)N1CCN(C(=O)COC(=O)c2cc(C)ccc2C)CC1	.	.	.	-18	.
COc1ccccc1N=c1oc2cc(O)ccc2cc1C(N)=O	-74	21	70*	?	-57
CCCCCCSc1ccc(-c2nc3cnccn3c2NCCCC)cc1	.	.	.	105*	.
Cc1ccc(Cn2c(N3CCN(C)CC3)nc3c2c(=O)[nH]c(=O)n3C)cc1	-4	-1	3	11	-16
C/C(=N\NC(=S)Nc1ccc(F)cc1)c1ccc2c(c1)OCCO2	-80	-4	3	76*	-36
CC(Oc1cccc(Cl)c1)C(=O)Nc1ccccc1C(=O)N1CCCCC1 (centres undefined)	6	.	-4	-13	.
Cc1ccc2c(c1)-c1nc3ccccc3cc1C2=NC1CCCCC1	.	6	.	38	-113
CCOC(=O)CSc1nnc(NC(=O)CN2CCCCC2)s1	-3	3	-4	-5	-2
Nc1sc(-c2ccccc2)cc1C(=O)N/N=C/c1ccc(Cl)cc1	-57	-2	95*	.	-42
Cc1nn(-c2ccccc2)c(C)c1-c1nnc(C(F)(F)F)o1	-24	0	3	.	-15
Nc1ccccc1Sc1nc2ccccc2[nH]1	-48	2	61*	.	-8
CCC(=O)O[C@@H]1CC(=O)O[C@H](C)CC=CC=C[C@@H](O)[C@H](C)C[C@H](CC=O)[C@H](O[C@H]2O[C@H](C)[C@@H](O[C@H]3C[C@@](C)(O)[C@@H](OC(=O)CC)[C@H](C)O3)[C@H](N(C)C)[C@H]2O)[C@H]1OC	-12	.	110*	.	.
O=Nc1c2cc(-c3ccccc3)[nH]nc-2c2ccccc12	37	3	?	.	-55
Cc1ccc(Cl)cc1N1CCN(Cc2nc3c(c(=O)[nH]c(=O)n3C)n2Cc2ccccc2F)CC1	-7	.	79*	118*	.
SMILES	aSyn UTR inh	IEC-6 cytotox	SKKanGAS inh	CSC inhib	KLF5 inh
CC(=O)[C@]1(O)Cc2c(O)c3c(c(O)c2[C@@H](O[C@H]2C[C@H](N)[C@H](O)[C@H](C)O2)C1)C(=O)c1ccccc1C3=O	110*	.	104*	86*	.
Cc1ccc(NS(=O)(=O)c2sc3ccc(Cl)cc3c2C)cc1	2	-2	24	98*	-13
CCCCn1c(N)c(N(CC(C)C)C(=O)c2cc3c(s2)CCCCC3)c(=O)[nH]c1=O	-7	.	-8	-4	.
O=C(Nc1cc(S(=O)(=O)N2CCOCC2)ccc1N1CCCC1)c1ccc2c(c1)S(=O)(=O)c1ccccc1C2=O	25	-10	9	0	-13
COCCOC(=O)c1c(C)nc(SCC(=O)Nc2cccc3ccccc23)c(C#N)c1-c1ccco1	21	5	50*	-3	-3
O=C(NCc1cccc(OC(F)(F)F)c1)C1CCC(=O)N(Cc2cccc(F)c2)C1 (centres undefined)	7	5	0	11	-10
Cc1ccoc1C(=O)Nc1ccc2ccccc2c1	27	6	0	12	-48
Cc1onc(-c2ccccc2)c1C(=O)NNC(=S)NC(=O)c1ccc(Br)cc1	1	0	125*	28	1
COc1ccc(OCCC(=O)OCC(=O)NCc2ccccc2OC)cc1	-4	.	2	-14	.
O=C(NCc1nc2ccccc2[nH]1)c1ccc(Cl)c(S(=O)(=O)N2CCCC2)c1	22	-1	5	-17	-6
O=S(=O)(c1ccc(NC(=S)Nc2ccccc2)cc1)N1CCOCC1	-17	0	8	-1	-47
C=CCn1c(SCC(=O)c2c(N)n(CCC)c(=O)n(C)c2=O)nnc1-c1ccncc1	16	1	-1	-3	-11
CCOC(=O)N1C(=O)[C@](c2ccc(Cl)cc2)(C(C)C)N1C(=O)OCC	-25	4	8	17	-12
c1ccc(-c2cc(-c3nnc4n3N=C(c3ccc5ccccc5c3)CS4)[nH]n2)cc1	30	-5	35	92*	-31
C=C(C)C(=O)Nc1cccc(C2=NOC3(C2)C[C@H](C(N)=O)N(C(=O)COc2ccc(Cl)cc2)C3)c1 (some centres undefined)	6	.	-3	3	.
CC1=C(N2CCCCC2)CCC1=O	2	.	-3	-3	.
O=C(N/N=C/c1cc(Cl)ccc1O)C(=O)Nc1ccccc1OC(F)(F)C(F)F	.	2	.	96*	-6
Cc1c(CCOC(=O)CC23CC4CC(CC(C4)C2)C3)sc[n+]1CC(=O)c1ccccc1	-39	-8	15	100*	-37
CCCCCCCCCc1nc2sc3c(c2c(=O)n1NC(=O)c1ccccc1[N+](=O)[O-])CC(C)(C)OC3	11	-1	65*	107*	-19
O=C(Oc1coc(CSc2nnc(NC(=O)c3cccs3)s2)cc1=O)c1ccccc1	-13	4	10	86*	-16
CCCC(=O)Nc1nnc(S(=O)(=O)N(CC)c2ccc(OC)cc2)s1	29	3	5	1	-29
Cc1cnc(NC(=O)c2cc3c(C)nn(-c4ccccc4)c3s2)s1	-66	1	107*	6	5
Cc1ccc(-c2cc(N)n3nc(-c4ccc(C)cc4)cc3n2)cc1	-43	9	12	-9	3
CCOC(=O)c1cnc(-n2nc(C)cc2C)nc1NC1CCCC1	25	9	97*	-6	-12
CCCOC(=O)c1ccc(Oc2cn[nH]c2-c2ccc(OCC(=O)NN)cc2O)cc1	-9	-2	83*	20	0
O=C(Nc1ccccc1F)NC1CCCCCCC1	-115	8	50*	1	-158
CC[N+](C)(C)CC/C=C1/c2ccccc2Sc2ccc(Cl)cc21	2	-1	7	-8	-18
O=C(NC(=S)N1CCN(c2ccc(C(F)(F)F)cc2[N+](=O)[O-])CC1)c1cccs1	5	1	87*	12	-47
C=CC[C@H](CC(=O)N(CCO)Cc1ccccc1)C(=O)N[C@H](COC(=O)[C@@H](CC=C)Cc1ccc(F)cc1)Cc1ccccc1	.	.	.	-1	.
O=C(N/N=C/c1ccc(F)cc1)c1c(O)c2ccccc2[nH]c1=O	43	0	94*	4	-22
